Experimental data taken from PubChem BioAssay (Tox21).
Values joined by “and” are separate entries in the source; they are usually repeats but may differ in a detail not shown here. Equal entries are not always repeated. Results filed as inconclusive are left out. Where a call stands in place of a potency, no number is given. Active and inactive are the calls of the source. Calls come from the whole dose curve; as a rule, active = well fitted inhibition curve with a large enough effect in the repeat runs; inconclusive = weak or mixed curves; inactive = no such curve, though single readings can be large or run the other way.

Target: Cytochrome P450 2D6 (Homo sapiens) (UniProt P10635)
Sequence (P10635 whole entry, looked up): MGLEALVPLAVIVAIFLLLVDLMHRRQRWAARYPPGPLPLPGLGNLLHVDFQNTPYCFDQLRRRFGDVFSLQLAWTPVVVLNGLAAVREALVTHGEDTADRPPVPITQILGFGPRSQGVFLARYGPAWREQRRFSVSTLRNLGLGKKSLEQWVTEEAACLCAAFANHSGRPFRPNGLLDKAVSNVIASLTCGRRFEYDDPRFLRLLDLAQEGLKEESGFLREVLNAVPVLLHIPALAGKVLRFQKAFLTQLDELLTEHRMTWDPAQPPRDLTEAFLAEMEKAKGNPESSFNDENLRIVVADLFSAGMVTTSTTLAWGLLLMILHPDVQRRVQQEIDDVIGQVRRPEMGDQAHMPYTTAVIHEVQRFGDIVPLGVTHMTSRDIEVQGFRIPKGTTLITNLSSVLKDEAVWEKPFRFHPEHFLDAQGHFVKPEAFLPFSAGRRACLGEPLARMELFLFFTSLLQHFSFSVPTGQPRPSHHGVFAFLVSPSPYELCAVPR
Assay: Cytochrome P450 Family 2 Subfamily D Member 6 (CYP2D6) small molecule antagonists: luciferase reporter qHTS assay (AID 1671196); note: nearly all actives have a fitted effect of over 50% in size
Conditions: P450-Glo CYP2D6 enzyme assay, luciferin luminescence, 1 h; series mostly up to 115 µM
Description: U.S. Tox21 Program National Center for Advancing Translational Sciences [NCATS] U.S. Environmental Protection Agency [EPA] National Institutes of Environmental Health Sciences [NIEHS] National Toxicology Program [NTP] U.S. Food and Drug Administration [FDA] Tox21 Assay Overview: Cytochrome P450 (CYP) enzymes are membrane-bound hemeproteins that play a key role in metabolism of drugs and xenobiotics. Evaluation of the effect of chemicals on CYP isozymes is useful to minimize the adverse drug reactions and toxicities in drug development process. Tox21 chemicals were tested for their effect on CYP enzyme activities by using P450-Glo (TM) screening systems (Promega Corporation, Madison, WI). These systems provide a luminescent method containing proluciferin substrates and are converted to luciferin products by CYP isozymes. The luciferin products formed are detected with a luciferin detection reagent, and the amount of light produced is proportional to CYP activity. P450-Glo (TM) CYP2D6 screening system (Catalog. No. V9890) was used to detect the compounds that interfere in CYP2D6 activity.
Tox21 Assay Protocol Summary: Two ul of enzyme-substrate mix was dispensed into medium binding white/solid 1536-well plates (Greiner Bio-One North America Inc., Monroe, NC) using a BioRaptr Flying Reagent Dispenser (FRD, Beckman Coulter, Brea, CA). […] The assay plates were incubated at room temperature for 10 min. Then 2 ul of NADPH regeneration solution was added to each well of the assay plates using an FRD and incubated at room temperature for 1 h. The reaction was stopped by adding 4 ul of detection reagent using an FRD and after 20 min incubation at room temperature the luminescence signal was measured using a ViewLux plate reader (Perkin Elmer, Shelton, CT). Data were expressed as relative luminescence units.
Potency is the fitted concentration of half-maximal effect.

**Q.** With CCCCCCCCCCBr as the molecule, how does the Potency read?
**A.** inactive

**Q.** Which Potency does the source give for CCOC(=O)C1(c2ccccc2)CCN(CCC(C#N)(c2ccccc2)c2ccccc2)CC1 here?
**A.** 4.9 µM (active)

**Q.** O=[N+]([O-])c1ccc2ccc3cccc4ccc1c2c34 was tested. Which Potency did it give?
**A.** 31.7 µM (active)

**Q.** Which Potency does the source give for NC(=O)CCl here?
**A.** inactive

**Q.** With C[C@@H]1CC[C@@]2(OC1)O[C@H]1[C@@H](O)[C@H]3[C@@H]4CC[C@H]5C[C@@H](O[C@@H]6O[C@H](CO)[C@H](O[C@@H]7O[C@H](CO)[C@@H](O)[C@H](O[C@@H]8OC[C@@H](O)[C@H](O)[C@H]8O)[C@H]7O[C@@H]7O[C@H](CO)[C@@H](O)[C@H](O[C@@H]8O[C@H](CO)[C@@H](O)[C@H](O)[C@H]8O)[C@H]7O)[C@H](O)[C@H]6O)[C@H](O)C[C@]5(C)[C@H]4CC[C@]3(C)[C@H]1[C@@H]2C as the molecule, how does the Potency read?
**A.** inactive

**Q.** With c1ccc2c(c1)OCC(C1=NCCN1)O2 (stereo not given) as the molecule, how does the Potency read?
**A.** 13.8 µM (active)

**Q.** Clc1ccc(-c2ccc(Cl)c(Cl)c2Cl)c(Cl)c1Cl was tested. Which Potency did it give?
**A.** inactive

**Q.** Which Potency does the source give for BrCBr here?
**A.** inactive

**Q.** How did the Potency turn out when O=c1ssc(Cl)c1Cl was run?
**A.** 63.3 µM (active)

**Q.** How did the Potency turn out when N#CCCC(Br)(C#N)CBr (stereo not given) was run?
**A.** inactive

**Q.** For ClCc1ccc(Cl)cc1Cl, which Potency is on record?
**A.** inactive

**Q.** With Clc1ccc(C(Cl)(Cl)Cl)c(Cl)c1 as the molecule, how does the Potency read?
**A.** 31.9 µM (active)

**Q.** How did the Potency turn out when COc1ccc(OC)c(CC(C)N)c1 (stereo not given) was run?
**A.** 7.62 µM (active)

**Q.** CCCCCCCCCBr was tested. Which Potency did it give?
**A.** inactive

**Q.** Which Potency does the source give for Clc1ccc(C(c2ccc(Cl)cc2)C(Cl)(Cl)Cl)cc1 here?
**A.** inactive

**Q.** For CCc1ccccc1C, which Potency is on record?
**A.** inactive

**Q.** COc1ccc(OC)c(C=O)c1 was tested. Which Potency did it give?
**A.** inactive

**Q.** With COc1ccc([N+](=O)[O-])cc1O as the molecule, how does the Potency read?
**A.** inactive

**Q.** For N#C/C=C/c1ccccc1, which Potency is on record?
**A.** inactive

**Q.** For COS(=O)(=O)c1ccc(C)cc1, which Potency is on record?
**A.** inactive

**Q.** How did the Potency turn out when O=C(NC(=O)c1c(F)cccc1F)Nc1cc(Cl)c(OC(F)(F)C(F)F)c(Cl)c1 was run?
**A.** inactive

**Q.** How did the Potency turn out when Oc1ccc(C2(c3ccc(O)cc3)c3ccccc3-c3ccccc32)cc1 was run?
**A.** 79.6 µM (active)

**Q.** Which Potency does the source give for COP(=O)(CCC(=O)NCO)OC here?
**A.** inactive

**Q.** With COc1ccc(N)cc1N as the molecule, how does the Potency read?
**A.** 10.3 µM (active) and 17.1 µM (active)

**Q.** How did the Potency turn out when NC(=O)c1ccc(N)nc1 was run?
**A.** inactive

**Q.** Which Potency does the source give for C[C@]12CC[C@@H]3c4ccc(OC(=O)N(CCCl)CCCl)cc4CC[C@H]3[C@@H]1CC[C@@H]2O here?
**A.** inactive

**Q.** With CC(C)C1CCC(Cc2ccc(Cl)cc2)C1(O)Cn1cncn1 (stereo not given) as the molecule, how does the Potency read?
**A.** 22.2 µM (active)

**Q.** O=[N+]([O-])c1cc(C(F)(F)F)c(Cl)c([N+](=O)[O-])c1Cl was tested. Which Potency did it give?
**A.** inactive

**Q.** How did the Potency turn out when O=C(CCCN1CCC2(CC1)C(=O)NCN2c1ccccc1)c1ccc(F)cc1 was run?
**A.** 0.977 µM (active)

**Q.** For CC(C)OS(C)(=O)=O, which Potency is on record?
**A.** 40.2 µM (active)

**Q.** How did the Potency turn out when Oc1ccc(C(=C(Cl)Cl)c2ccc(O)cc2)cc1 was run?
**A.** inactive

**Q.** Which Potency does the source give for CC(C)(c1ccc(O)c(-c2ccccc2)c1)c1ccc(O)c(-c2ccccc2)c1 here?
**A.** 63.3 µM (active)

**Q.** With CCCCOP(=O)(CCCC)OCCCC as the molecule, how does the Potency read?
**A.** inactive

**Q.** For N#CCCO, which Potency is on record?
**A.** inactive

**Q.** For C=CC(=O)OCC(COC(=O)C=C)(COC(=O)C=C)COC(=O)C=C, which Potency is on record?
**A.** 28.3 µM (active)

**Q.** With CC(C)CCCCCOC(=O)c1ccccc1C(=O)OCCCCCC(C)C as the molecule, how does the Potency read?
**A.** 27.9 µM (active)

**Q.** For OC(c1ccc(Cl)cc1)(c1ccc(Cl)cc1)C(Cl)(Cl)Cl, which Potency is on record?
**A.** 31.7 µM (active)

**Q.** For CC1(C)[C@H](C(=O)O[C@H](C#N)c2cccc(Oc3ccccc3)c2)[C@@H]1/C=C(\Cl)C(F)(F)F, which Potency is on record?
**A.** inactive

**Q.** Which Potency does the source give for CCCCCCCCCCCCCCCC[N+](C)(C)C here?
**A.** 862 nM (active) and 1.42 µM (active) and 1.38 µM (active)

**Q.** COc1cc(C=O)cc2c1[C@H](COC(N)=O)[C@]1(OC(C)=O)ON2C[C@H]2[C@@H]1N2C(C)=O was tested. Which Potency did it give?
**A.** inactive
